Test systems include SR leukemia; RPMI-8226 leukemia; OVCAR-8 ovarian; OVCAR-5 ovarian; OVCAR-4 ovarian; SK-OV-3 ovarian; IGROV1 ovarian; OVCAR-3 ovarian; HS 578T breast; NCI/ADR-RES ovarian; T-47D breast; BT-549 breast; MDA-MB-435 melanoma; SW-620 colon; MCF7 breast; HCT-116 colon; HCC-2998 colon; KM12 colon.
Holding throughout (assay): NCI-60 one-dose screen, 48 h (100 = growth as untreated, 0 = no growth, -100 = all killed)
What all share (settings): 10 µM unless noted

The panel holds about 83,000 compounds, 20% with a hit somewhere; the sample as a whole holds those more often.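 Note: values are percent growth. 100 is the growth of untreated cells, values between 100 and 0 indicate rising inhibition; between -100 and 0 indicates cell death.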 A number with no mark means an inactive call. Active and inactive are the calls of the source. How the source made its calls: active means growth percent below 10; inactive means the rest.

Turning to `O=C(COc1ccc(C2SCC(=O)N2c2ccccc2)cc1)c1ccccc1` (centres undefined), the growth was 91.5% with SR leukemia; 91.9% in the assay with RPMI-8226 leukemia; 94.1% in the assay on OVCAR-8 ovarian; 104% in the assay with OVCAR-5 ovarian; 107% with OVCAR-4 ovarian; 111% in the assay with SK-OV-3 ovarian. The growth in the assay on IGROV1 ovarian is 96.4%; in the assay on OVCAR-3 ovarian, 116%; with HS 578T breast, 94.1%; in the assay with NCI/ADR-RES ovarian it was 96.5%; with T-47D breast, 81.5%; in the assay on BT-549 breast, 92%. The growth with MDA-MB-435 melanoma is 103%; in the assay on SW-620 colon, 104%; with MCF7 breast, 88.3%; with HCT-116 colon, 94.8%; with HCC-2998 colon, 102%; with KM12 colon, 99.4%.

For the compound `COc1ccc(/C=C/C(=O)c2nnn(-c3ccc(Br)cc3)c2C)cc1OC`, the growth in the assay with SR leukemia was 52.6%; in the assay with RPMI-8226 leukemia, 10.5%; in the assay with OVCAR-8 ovarian it was 82.7%; in the assay on OVCAR-5 ovarian it was 94.1%; with OVCAR-4 ovarian it was 71.6%; in the assay with SK-OV-3 ovarian it was 90.3%. Besides, the growth in the assay with IGROV1 ovarian is 69.2%; with OVCAR-3 ovarian it was 52.9%; with HS 578T breast it was 92.5%; in the assay with NCI/ADR-RES ovarian it was 59.3%; in the assay on T-47D breast, 66.4%; in the assay on BT-549 breast, 63.9%. Moreover, the growth in the assay on MDA-MB-435 melanoma is 61.3%; in the assay on SW-620 colon it was 51.6%; in the assay with MCF7 breast, 12.9%; in the assay with HCT-116 colon it was 5.41% (active); in the assay with HCC-2998 colon, 83.7%; with KM12 colon, 66.7%.

For the compound `COc1ccc(N)cc1C(=O)Nc1cccc(-c2cc(=O)c3c(OC)c(OC)c(OC)cc3o2)c1`, the growth in the assay on SR leukemia is 40.9%; in the assay on RPMI-8226 leukemia, 35.4%; with OVCAR-8 ovarian, 56.4%; in the assay on OVCAR-5 ovarian, 94.8%; in the assay on OVCAR-4 ovarian, 81.5%; in the assay on SK-OV-3 ovarian it was 119%. The growth in the assay with IGROV1 ovarian is 51.3%; in the assay with OVCAR-3 ovarian, 65.5%; with HS 578T breast, 58.3%; in the assay with NCI/ADR-RES ovarian, 60.7%; in the assay on T-47D breast it was 41.7%; in the assay with BT-549 breast it was 51.2%. The growth with MDA-MB-435 melanoma was 77.4%; in the assay on SW-620 colon, 91.4%; in the assay on MCF7 breast, 45.2%; with HCT-116 colon it was 65.5%; with HCC-2998 colon, 55.3%; in the assay on KM12 colon, 63.6%.

As for `NNC(=O)c1sc2nc(-c3cnccn3)cc(-c3cccs3)c2c1N`, the growth with SR leukemia was 86.5%; with RPMI-8226 leukemia, 107%; in the assay on OVCAR-8 ovarian, 93.8%; in the assay on OVCAR-5 ovarian it was 99.1%; in the assay with OVCAR-4 ovarian, 74.4%; in the assay with SK-OV-3 ovarian, 92.1%. Besides, the growth in the assay with IGROV1 ovarian was 89.5%; in the assay with OVCAR-3 ovarian, 84.5%; in the assay with HS 578T breast it was 119%; with NCI/ADR-RES ovarian it was 105%; in the assay with T-47D breast, 86.4%; in the assay on BT-549 breast it was 101%. The growth was 100% in the assay with MDA-MB-435 melanoma; 110% in the assay with SW-620 colon; 84.6% with MCF7 breast; 99.3% with HCT-116 colon; 100% in the assay on HCC-2998 colon; 92.6% with KM12 colon.

In the case of `CCN(CC)c1ccc2cc(C(=O)NCCOCCOCCOCCn3cc(CCC(=O)Nc4ccc(C(=O)c5ccc(NC(=O)OC(C)(C)C)cc5)cc4)nn3)c(=O)oc2c1`, the growth in the assay with SR leukemia was 44%; in the assay on RPMI-8226 leukemia it was 16.2%; in the assay on OVCAR-8 ovarian, 17.4%; in the assay with OVCAR-5 ovarian, 99.8%; in the assay with OVCAR-4 ovarian, 33.5%; with SK-OV-3 ovarian it was 98.3%. Further, the growth with IGROV1 ovarian was 41.1%; in the assay with OVCAR-3 ovarian, 44.6%; in the assay with HS 578T breast it was 83.7%; in the assay on NCI/ADR-RES ovarian, 88.3%; in the assay with T-47D breast, -8.51% (active); in the assay with BT-549 breast, 26.4%. Moreover, the growth with MDA-MB-435 melanoma is 62.4%; with SW-620 colon it was 82.1%; in the assay with MCF7 breast, 44.1%; with HCT-116 colon, 36.3%; in the assay on HCC-2998 colon, 96.8%; with KM12 colon, 36.6%.

For the compound `COc1cc(/C=C/C(=O)c2ccc(NC(=O)CSc3nnc(-c4ccc5nc(-c6ccccc6)[nH]c5c4)o3)cc2)cc(OC)c1OC`, the growth with SR leukemia is 36.8%; with RPMI-8226 leukemia it was 30.7%; with OVCAR-8 ovarian, 97.1%; in the assay with OVCAR-5 ovarian, 102%; in the assay with OVCAR-4 ovarian, 99.5%; in the assay on SK-OV-3 ovarian, 116%. In addition, the growth with IGROV1 ovarian was 97.2%; with OVCAR-3 ovarian, 72.1%; in the assay on HS 578T breast, 85.5%; in the assay with NCI/ADR-RES ovarian it was 100%; in the assay with T-47D breast it was 89%; with BT-549 breast it was 81.6%. Moreover, the growth is 94.1% with MDA-MB-435 melanoma; 98.8% in the assay with SW-620 colon; 43.9% in the assay on MCF7 breast; 40.8% in the assay on HCT-116 colon; 111% with HCC-2998 colon; 90% with KM12 colon.

On to `Nc1c(C(=O)c2ccccc2)sc2nc(-c3cnccn3)cc(-c3cccs3)c12`, for which the growth is 105% with SR leukemia; 108% in the assay on RPMI-8226 leukemia; 103% in the assay with OVCAR-8 ovarian; 103% with OVCAR-5 ovarian; 106% in the assay on OVCAR-4 ovarian; 103% with SK-OV-3 ovarian. The growth with IGROV1 ovarian was 97.4%; with OVCAR-3 ovarian it was 108%; in the assay with HS 578T breast it was 98.8%; in the assay with NCI/ADR-RES ovarian it was 107%; with T-47D breast, 98.9%; with BT-549 breast, 116%. Further, the growth is 98.9% in the assay on MDA-MB-435 melanoma; 105% in the assay with SW-620 colon; 90.8% in the assay on MCF7 breast; 96.5% in the assay on HCT-116 colon; 105% in the assay on HCC-2998 colon; 102% in the assay with KM12 colon.

On to `COc1ccccc1/C=C/C=N/NC1=NC2C(S1)N(C)C(=O)N2c1ccccc1` (centres undefined), for which the growth in the assay on SR leukemia was 16.7%; in the assay with RPMI-8226 leukemia it was 18.9%; in the assay with OVCAR-8 ovarian, 24.4%; in the assay with OVCAR-5 ovarian, 33.3%; in the assay with OVCAR-4 ovarian, 56.8%; in the assay on SK-OV-3 ovarian, 62.4%. For the same compound, the growth with IGROV1 ovarian was 19.4%; in the assay with OVCAR-3 ovarian, -27.2% (active); with HS 578T breast it was 25.5%; in the assay on NCI/ADR-RES ovarian it was 10.4%; with T-47D breast it was 77.8%; in the assay on BT-549 breast it was 10%. The growth with MDA-MB-435 melanoma is -20.6% (active); in the assay on SW-620 colon it was 17.7%; in the assay on MCF7 breast, 13.4%; in the assay on HCT-116 colon it was 3.81% (active); in the assay with HCC-2998 colon it was 19.9%; with KM12 colon, 7.34% (active).

(Values after PubChem BioAssay (NCI).)
